According to PubChem BioAssay AID1508600 (Functional Genomics Laboratory (NCATS/FGL), 2020):
Out of some 53,000 sequences screened, about 3,700 (7%) were called active. The full list was thinned out, with actives kept by preference. A number with no mark means an inactive call.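 Rule for the calls: active = gene knockdowns whose robust z-score for IL-1 alpha signal is at least 2 or at most -2, so actives lie on both sides; inactive = the rest.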

assay: Components of the Cytosolic LPS Sensing Pathway: Gene Identification via Genome-wide siRNA Screen; settings: RAW264.7 macrophages, IL-1a HTRF, actives lie on both sides, screened at 100 nM (by protocol), cells primed 5 h with Pam3CSK4 first;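 note: robust z of the log signal after scaling to non-targeting control siRNA wells of the plate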
How it was run: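 IL-1a HTRF of supernatants after 24 hour LipidA transfection of Pam3CSK4-primed (5 hours) RAW264.7 cells, 48h post-siRNA transfection (100 nM). Scores: percent of plate negative-control median, then log-based robust z-score.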

Sequence	z-score
GGCAAAGGACUUCAUGGCUTT against B4galt4	-1.42
GGUGAAGAUAGUAAUACGGTT against Apol7a	-1.02
CCUUAUUUAGCUAAGCAGATT against Ran	-2.95 (active)
GCUUGACGCGAACUUACCATT against Endog	2.35 (active)
GCAUUCAGGACCUGUGGCUTT against Olfr890	-2.33 (active)
GCAAGGAUCCACGCUUUUCTT against Ckmt2	1.34
GCAUGGAACAAGGUUGCUCTT against Pa2g4	1.84
GGAACCAAUCUGUCUCUCCTT against Cbfb	-2.07 (active)
GGGCUAAAUUCAUGGGUUCTT against Timp1	0.681
GGACAUUCCUGAACAUAAUTT against Pcdha3	-1.17
GGGAAAUUUAAAAACCUGGTT against Hoxa2	-0.139
GGAACUAUAUACGAUGAUGTT against Usp8	-0.316
GGUGGAAAGUGCAUAGACATT against Notch3	0.789
GGUUCUAGGACCUAUUUUGTT against Cep57	1.87
GGACAAAGGGAUAAUGCUGTT against Aldoc	0.735
CCACAACUAUGAGUCUAUUTT against Ech1	2.05 (active)
GCAACUUUAUAGCAGAAUCTT against Apbb3	-0.874
GCCAGUGAGUUUAUCAGCCTT against B4galnt3	0.706
GGCCAGCAAAACAAAUGACTT against Slc34a2	-1.01
GGUAGACAGAGAAGAUAAATT against Slc35f5	-2.01 (active)
GCUGUUAAACGAAAUGUACTT against Esx1	-0.298
GCGAGAGUGAAAACAUCCATT against Fam78b	0.331
GCUUCAUGCACGGUUCUAUTT against Cib2	1.65
GGAGAACAUAAAAAUGGUGTT against Stk39	-0.0786
GGUUUGCCUAUUUUUUCUUTT against Trmt10c	1.9
GGGUGGCUAUGGACAAAAATT against Arl5c	0.887
GGUGCUGAUGAAGUUCAUGTT against Ap1b1	1.47
GGAUUUGUACACACUUCAATT against Tcim	1.48
GGGCAACUAUCUUCAAAAATT against Nxnl2	0.328
GCAAUUUUAGUUGGUGGAATT against Ddx24	-0.112
